Reference: PubChem BioAssay (NCATS)
Results filed as inconclusive are left out. A call without a number means that no potency is given here. A number with no mark means an inactive call. The source made the active and inactive calls. The call rests on the fitted dose curve; in most records, active means well fitted inhibition curve with a large enough effect; inconclusive means small, poorly fitted or top-dose-only effect; inactive means flat fitted curve, though single readings scatter.

assay: P-glycoprotein substrates identified in KB-8-5-11 adenocarcinoma cell line, qHTS therapeutic library screen (AID 1346987); details: KB-8-5-11 (P-gp overexpressing) viability, CellTiter-Glo, 72 h; series mostly up to 44.5 µM; further: nearly all actives have a fitted effect of over 65% in size
Excerpt: The ATP-binding cassette transporters P-glycoprotein (P-gp) is known to limit brain penetration of many chemotherapy drugs. […] As such, we developed a high-throughput screen (HTS) to identify substrates of P-gp from a series of chemical libraries including the National Center for Advancing Translational Sciences Pharmaceutical Collection NPC, 2,816 compounds), testing a total of 10,804 compounds, most of which have known mechanisms of action. We used the CellTiter-Glo viability assay to test library compounds against the parental KB-3-1 human cervical adenocarcinoma cell line and the colchicine-selected sub-line KB-8-5-11 that over-expresses P-gp. KB-8-5-11 cells were also tested in the presence of a P-gp inhibitor (tariquidar) to assess reversability of transporter-mediated resistance. Of the tested compounds, a total of 90 P-gp substrates were identified including 55 newly identified P-gp substrates. Substrates were confirmed using an orthogonal killing assay against HEK-293 cells transfected with P-gp. As exemplars, we confirmed that […] (cyclin-dependent kinase inhibitor); AT9283, (Janus kinase 2/3 inhibitor); ispinesib (kinesin spindle protein inhibitor); gedatolisib (PKI-587, phosphoinositide 3-kinase/mammalian target of rampamycin inhibitor); GSK-690693 (AKT inhibitor); and KW-2478 (heat shock protein 90 inhibitor) were substrates , and direct ATPase stimulation was assessed. ABCG2 was also found to confer high levels of resistance to AT9283, GSK-690693 and gedatolisib, while ispinesib, AT7519 and KW-2478 were weaker substrates.
The HeLa derivative cell line, KB-3-1, and its colchicine-selected, P-gp-overexpressing subline, KB-8-5-11 were maintained in DMEM with 10% FCS and Pen/Strep with glutamine at 37 degree C in 5% CO2. For KB-8-5-11 cells, colchicine was added to the medium at a concentration of 100 ng/mL. HEK-293 cells transfected with empty vector (pcDNA) or vector containing human ABCB1 (MDR-19) or ABCG2 (R-5) have been described previously (Robey, Lin, Qiu, Chan & Bates, 2011) and were maintained in EMEM supplemented with 10% FCS, Pen/Strep and glutamine with 2 mg/ml G418 to select for the expression of the transporter. Cultures were confirmed to be free of mycoplasma infection using the MycoAlert Mycoplasma Detection Kit (Lonza, Walkersville, MD). For the screen, assay medium was identical to culture medium except for KB-8-5-11 where colchicine was excluded from the medium.
All cell lines were plated into 1536-well plates at 500 cells/well in 5 uL media. Compounds were then pinned in dose-response using a 1536-head pin tool (Kalypsis, San Diego, CA) and plates were incubated at 37 degree C in 5% CO2 for an additional 72 h. CellTiter-Glo reagent (Promega) was dispensed into the wells, incubated for 5 min and luminescence was read on a ViewLux instrument (Perkin-Elmer). Cytotoxic compounds were defined as those that yielded a curve class of -1.1, -1.2, -2.1, -2.2, -2.3, or -2.4, a maximum response of >50% and an AC50 of < 10 uM. Cherry-picked hits from screening analysis were tested with both the KB pair of cell lines, and the pcDNA (empty vector control) and MDR-19 (P-gp overexpressing) pair were tested, in the absence and presence of tariquidar.

Compound | Potency | activity change, negative = cytotoxicity
CC1=C2[C@@H]([C@H](C)CC[C@H]2/C=C(\C)C(=O)O)[C@H](O)C1 | inactive | 
O=c1ccn([C@@H]2O[C@H](CO)[C@@H](O)[C@H]2O)c(=O)[nH]1 | inactive | 
CC/C=C/CC1=C(CCCCCCCC(=O)O)CCC1=O | inactive | 
C=CCc1ccc(O[C@@H]2O[C@H](CO[C@@H]3O[C@@H](C)[C@H](O)[C@@H](O)[C@H]3O)[C@@H](O)[C@H](O)[C@H]2O)cc1 | inactive | 
C[C@]1(O)CC[C@@H]2C(C(=O)O)=CO[C@@H](O[C@@H]3O[C@H](COC(=O)c4ccc(O)cc4)[C@@H](O)[C@H](O)[C@H]3O)[C@@H]21 | inactive | 
C=C1CCC[C@]2(C)C[C@]3(O)OC(=O)C(C)=C3C[C@@H]12 | inactive | 
N#CCc1ccc(O)cc1O[C@@H]1O[C@H](CO)[C@@H](O)[C@H](O)[C@H]1O | inactive | 
COc1cc(/C=C/C(=O)OC2[C@H](O)CC(O)(C(=O)O)C[C@H]2O)ccc1O (stereo not given in full) | inactive | 
O=C(O[C@H]1[C@@H]2C=CO[C@@H](O[C@@H]3O[C@H](CO)[C@@H](O)[C@H](O)[C@H]3O)[C@@H]2[C@@]2(CO)O[C@@H]12)c1ccc(O)c(O)c1 | inactive | 
CN1C(=O)N[C@@H](Cc2c[nH]c3c(Cl)cccc23)C1=O | inactive | 
COC(=O)CC[C@@H](C)[C@H]1CC[C@H]2[C@@H]3CC(=O)[C@H]4C[C@H](OC(C)=O)CC[C@]4(C)[C@H]3CC[C@]12C | inactive | 
C[C@@H](OC(=O)/C=C/c1ccc(O)cc1)C1=C[C@]2(C=C[C@@H]3C(C(=O)O)=CO[C@@H](O[C@@H]4O[C@H](CO[C@@H]5O[C@H](CO)[C@@H](O)[C@H](O)[C@H]5O)[C@@H](O)[C@H](O)[C@H]4O)[C@@H]32)OC1=O | inactive | 
Oc1ccc([C@H]2COc3cc(O)ccc3C2)cc1 | inactive | 
CC(C)=CC/C=C(/C)[C@H]1CC[C@]2(C)[C@@H]1[C@H](O)CC1[C@@]3(C)CC[C@H](O)C(C)(C)[C@@H]3[C@@H](O[C@@H]3O[C@H](CO)[C@@H](O)[C@H](O)[C@H]3O[C@@H]3O[C@@H](C)[C@H](O)[C@@H](O)[C@H]3O)C[C@]12C (stereo not given in full) | inactive | 
CCc1c(CC(N)=O)c2cc(OCCCP(=O)(O)O)ccc2n1Cc1ccccc1 | inactive | 
O=C(/C=C/c1ccc(O)cc1)OC[C@H]1O[C@@H](OC(=O)/C=C/c2ccccc2)[C@H](O)[C@@H](O)[C@@H]1O | inactive | 
C=C(C(=O)O)[C@@H]1CC=C2CCC[C@H](C)[C@@]2(C)C1 | inactive | 
Cc1cc(O)c(C(C)C)cc1O[C@@H]1O[C@H](CO)[C@@H](O)[C@H](O)[C@H]1O | inactive | 
CCOc1ccc(C(Nc2ccccn2)c2ccc3ccc(C)nc3c2O)cc1C (stereo not given) | inactive | 
CC1=CC(=O)OC(C)(CC(C)(O)C(=O)O)C1 (stereo not given) | inactive | 

Compound | Potency | activity change, negative = cytotoxicity
O=C(/C=C/c1ccc(O)cc1)OC[C@]12O[C@H]1[C@@H](O)[C@@H]1C=CO[C@@H](O[C@@H]3O[C@H](CO)[C@@H](O)[C@H](O)[C@H]3O)[C@@H]12 | inactive | 
COC(=O)C1C(CC(C)=O)C=CC(O)C12Oc1cc(C)cc(O)c1C2=O (stereo not given) | inactive | 
C=CC1(C)CC(O)C2(CCC3C(C)(C(=O)O)CCCC3(C)C2=O)C1 (stereo not given) | inactive | 
CC(C)[C@H]1CCC(CO)=C[C@@H]1/C=C(\CO)C(=O)O | inactive | 
CCCCCCCCCCCCCCCCCCOP(=O)([O-])OC1CC[N+](C)(C)CC1 | inactive | 
O=C(O)Cc1nn(Cc2nc3cc(C(F)(F)F)ccc3s2)c(=O)c2nccnc12 | inactive | 
CC1(CO)CC[C@]2(C(=O)O[C@@H]3O[C@H](CO)[C@@H](O)[C@H](O)[C@H]3O)CC[C@]3(C)C(=CCC4[C@@]5(C)CC[C@H](O[C@@H]6O[C@H](C(=O)O)[C@@H](O)[C@H](O)[C@H]6O)C(C)(C)C5CC[C@]43C)C2C1 (stereo not given in full) |  | 7.12% [at 9.29 µM]
C/C(=C/CCC(CO)C1CCC2(C)C3CCC4C(C)(C)C(OC5OC(CO)C(O)C(O)C5O)CC(O)C45CC35CCC12C)COC1OC(CO)C(O)C(O)C1O (stereo not given) | inactive | 
CCC(C)C(=O)O[C@@H]1[C@@H](O)[C@@H](O[C@H]2O[C@H](CO)[C@@H](O)[C@H](O)[C@H]2O)O[C@H](CO)[C@H]1O (stereo not given in full) | inactive | 
COc1cccc(-n2nc(C(=O)O)cc2-c2ccc(C3CCCCC3)c(Cl)c2)c1 | inactive | 
C=C(C)[C@@H](C)[C@H]1O[C@]23C[C@]4(CO2)C(CCC2[C@@]5(C)CC[C@H](O[C@@H]6OC[C@H](O)[C@H](O[C@@H]7O[C@H](CO)[C@@H](O)[C@H](O)[C@H]7O)[C@H]6O[C@@H]6O[C@@H](CO)[C@H](O)[C@H]6O)C(C)(C)C5CC[C@]24C)C3[C@@](C)(O)[C@@H]1OC(C)=O (stereo not given in full) |  | 4.3% [at 9.29 µM]
COc1cc(/C=C/C(=O)O[C@H]2[C@H](O)[C@@H](CO)O[C@@]2(CO)O[C@H]2O[C@H](COC(=O)c3ccc(O)cc3)[C@@H](O)[C@H](O)[C@H]2O)cc(OC)c1OC | inactive | 
C/C=C/C1=CC2=C(CO1)C(=O)[C@](C)(O)[C@H](OC(=O)c1c(O)cc(OC)c(O)c1C)C2 | inactive | 
COC1C=C([C@@H]2CC=C3[C@@]4(C)C(CC[C@]32C)[C@@]2(C)C=CC(=O)C(C)(C)C2C[C@H]4OC(C)=O)C(=O)O1 (stereo not given in full) | inactive | 
O=C(/C=C/c1ccc(O)cc1)OCC1=C[C@@H](O)[C@@H]2C=CO[C@@H](O[C@@H]3O[C@H](CO)[C@@H](O)[C@H](O)[C@H]3O)[C@H]12 | inactive | 
C=CC(C)(O)CC/C=C(\C)C(=O)OCC1OC(OC2CCC3(C)C(CCC4(C)C3CC=C3C5CC(C)(C)C(O)CC5(C(=O)O)CCC34C)C2(C)C)C(O)C(OC2OC(CO)C(O)C(OC3OC(CO)C(O)C(OC4OC(COC5OC(CO)C(O)C(O)C5O)C(O)C(O)C4O)C3O)C2O)C1O (stereo not given) |  | 5.27% [at 9.29 µM]
C[C@@H]1CCC2C(C)(C)[C@H](O)CC[C@]2(C)[C@@]12Cc1c(O)cc3c(c1O2)CN(CCO)C3=O (stereo not given in full) | inactive | 
CC1CCC2(C(=O)OC3OC(CO)C(O)C(O)C3O)CCC3(C(=O)O)C(=CCC4C5(C)CCC(OC6OC(C)C(O)C(O)C6O)C(C)(C)C5CCC43C)C2C1C (stereo not given) | inactive | 
COC1(CC(C)C)NC(=O)C(O)(Cc2ccccc2)NC1=O (stereo not given) | inactive | 
CC(=O)Oc1cc2c(s1)CCN([C@H](C(=O)C1CC1)c1ccccc1F)C2 | inactive | 
